# TDP1 cell CPT – growth inhibition of DT40 Tdp1-/-;hTDP1 cells with camptothecin (screen for TDP1 inhibitors). chicken DT40 Tdp1-/-;hTDP1 cells + 20 nM CPT, ATP luminescence, 48 h. Potency, µM (top dose mostly 46.2 µM), for the others: at the top dose activity change, negative = growth inhibition, hits mostly inhibitors. 12% of 420,000 active. AID 686979; further: potency means the concentration at half of the fitted maximal effect; nearly all actives have a fitted effect of over 55% in size
#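 Chicken DT40 Tdp1-/- cells complemented with human TDP1, 400 cells/well, exposed to compounds plus 20 nM camptothecin for at least 48 h at 37 C; viability read as ATP content by CellTiter-Glo luminescence.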
# ELG1 DNA repair – inhibitors of ELG1-dependent DNA repair in HEK293T cells; HEK293T ELG1-luciferase reporter, luminescence, 16 h; DNA damage induced by 5-fluorouridine; Potency, µM (doses to about 46.1 µM), without a hit: at the top dose activity change, negative = inhibition, actives largely listed as inhibitors; 2.3% of 330,000 active; further: potency means the concentration at half of the fitted maximal effect; nearly all actives have a fitted effect of over 55% in size
#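 Luminescence from the luciferase reporter, measured 30 min after ONE-Glo reagent at room temperature, was the read-out. Beforehand, 2,000 cells per well were exposed for 16 hr at 37 °C to 5-fluorouridine together with compound or vehicle.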
# TDP1 cell noCPT – qHTS for Inhibitors of human tyrosyl-DNA phosphodiesterase 1 (TDP1): qHTS in cells in absence of CPT; DT40 Tdp1-/- hTDP1 cells, no CPT, ATP luminescence, 48 h; 15% of 420,000 active; Potency, µM (top dose mostly 46.2 µM), for inactives: at the top dose activity change, negative = growth inhibition, hits mostly inhibitors; further: potency means the concentration at half of the fitted maximal effect; nearly all actives have a fitted effect of over 55% in size
#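 Compound effects on proliferation are scored in DT40 Tdp1-/-;hTDP1 cells in the absence of CPT. ATP levels (CellTiter-Glo luminescence) are recorded after a ≥48 hr, 37 °C incubation.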
# IL1B secr inh – inflammasome signaling inhibition, IL-1 beta readout | THP-1 LPS/ATP IL-1B secretion, AlphaLISA, 16 h; active compounds read low | activity change, % at 57.5 µM | 4.7% of 360,000 active | AID 743279; in the data active means activity change below about -50%; inconclusive means mostly about -30% to -49%
#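 THP-1 cells pretreated 1 hr with compounds (up to 57.5 uM final), then stimulated with LPS (250 ng/mL final) plus ATP (1.25 mM final); secreted IL-1B measured by AlphaLISA after 16 hr, decreased signal indicating inhibition.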
# HT1080NT lethal – kills 2HG-producing HT-1080-NT fibrosarcoma cells; HT-1080-NT fibrosarcoma viability, CellTiter-Glo ATP luminescence, 48 h; Potency, µM (highest dose often 46.1 µM), for the others: top-dose activity, negative = less viability, most hits filed as cytotoxic; 1.6% of 360,000 active; AID 686970;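 further: NT is the 2HG producing partner of a matched IDH1 knockdown line; potency means the concentration at half of the fitted maximal effect; 0% = DMSO-treated cells and -100% = media-only wells without cells; nearly all actives have a fitted effect of over 55% in size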
#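 Viability by CellTiter-Glo luminescence after 48 h compound exposure at 37C of HT-1080-NT cells (750/well, RPMI, 5% FBS). % activity scaled between DMSO wells and medium-only wells, then curve-fitted and categorized by curve class.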
# HT1080 IDH1KD tx – toxicity to HT-1080 IDH1 knockdown cells (counter line) | 2% of 360,000 active | AID 686971 | Potency, µM (highest dose often 46.1 µM), inactives show at the top dose activity, negative = toxicity, most hits filed as cytotoxic | HT-1080 IDH1 knockdown viability, ATP luminescence, 48 h;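 further: potency means the concentration at half of the fitted maximal effect; 0% = DMSO wells and -100% = cell-free medium wells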
#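 After a 2 h attachment period, IDH1KD HT-1080 cells took pin-transferred compound for 48 h at 37 °C; ATP-based luminescence after 10 min room-temperature reagent incubation reported viability.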
# Active calls of the source: *; i = inactive; ? = inconclusive; · = no result shown; [ ] = dose if it differs, or a comment. Sampled rows, rich in hits. Any-hit rate of the full collection: about 19%. Unless noted, the call rests on the fitted dose curve; in most records, active means well fitted curve in the direction sought with a large enough effect; inconclusive means small, poorly fitted or top-dose-only effect, or another doubt; inactive means no such curve, though single readings can be large; an effect the other way counts as inactive or inconclusive. Unless noted, on the % scale 0 is the no-effect control and ±100 the full control effect.
SMILES,TDP1 cell CPT,ELG1 DNA repair,TDP1 cell noCPT,IL1B secr inh,HT1080NT lethal,HT1080 IDH1KD tx
CCC(=O)c1ccc(OCc2ccc(C(=O)c3ccccc3)cc2)cc1,6.5µM*,?,8.2µM*,-136*,-15%,?
Cc1ccccc1C(=O)N1CCC2CC1c1cc(-c3ccc(F)cc3)ccc12 (stereo unspecified),?,·,18µM*,34,-19%,-25%
Cc1ccc(CNCc2cc3c(C(C)(C)C)nn(-c4ccccc4)c3[nH]c2=O)cc1,?,-13%,25µM*,-85*,?,?
COc1ccc(C(=O)NC(=S)NNC(=O)c2ccccc2C)cc1,?,·,?,27,?,?
CCC(C)NC(=O)c1ccc2c(c1)N(Cc1ccccc1)C(=O)c1ccccc1S2(=O)=O (stereo unspecified),?,·,-20%,·,·,·
Cc1ccc(-n2cnc3c(sc4nccc(N(C)C)c43)c2=O)cc1,-30%,10µM*,?,-11,-11%,1%[9.24 µM]
Cc1ccc(/C=C/C(=O)NC2CCCCCCC2)o1,2.6µM*,?,3.7µM*,-104*,-2%,?
COC(=O)c1ccccc1NC(=O)CSc1c2c(nc3ccc(Cl)cc13)CCCC2,?,·,12µM*,·,·,·
Cc1ccc(S(=O)(=O)N2CCN(C(=O)COC(=O)c3nc(Cl)ccc3Cl)CC2)c(C)c1,9%,·,0%,33,5%,0%
Cc1ccc(NC(=O)C2CCCN2C(=O)c2cccs2)c(C)c1 (stereo unspecified),-6%,2%,1%,7,0%,0%
Cc1ccc2[nH]c(C)c(/C=C/c3cc[n+](C)cc3)c2c1,3.3µM*,2.6µM*,2.6µM*,?,?,?
COc1ccc(C(=O)NC(C)c2ccc(-n3ccnc3)cc2)cc1S(=O)(=O)N1CCOCC1 (stereo unspecified),-7%,18%,-26%,-6,-3%,-6%
COc1cccc(CNC(=O)c2cccc(-n3c(C)nc4cccnc43)c2C)c1,21µM*,·,?,·,·,·
CCOC(=O)c1cccc(NC(=O)N2Cc3ccccc3Oc3ncccc32)c1,-1%,·,-9%,·,·,·
C/C(=N/Nc1nc(-c2ccccc2)cc(-c2ccccc2)n1)c1ccc(N)cc1,·,8.2µM*,·,·,·,·
CCOc1ccccc1N1CCN(C(=O)c2cccc(-c3ccc(O)cc3)c2)CC1,16µM*,?,?,?,-17%,-11%
Cc1ccc(C)c(NC(=O)c2cc(S(=O)(=O)N3CCOCC3)cn2C)c1,15µM*,0%,-24%,0,0%,-1%
Cc1noc(C)c1S(=O)(=O)Nc1ccc2c(c1)C(=O)N([C@@H](C)CO)C[C@@H](C)[C@@H](CN(C)CC1CCCCC1)OCCCC[C@@H](C)O2,23µM*,·,15µM*,?,-21%,-29%
CCOC(=O)C1CCN(C(=O)c2ccccc2)c2scc(-c3ccccc3)c2C1=O (stereo unspecified),?,·,?,-15,-1%,-24%
Cc1ccc(-c2cc(-c3ccc(F)cc3)nc(N)c2C#N)o1,?,?,18µM*,-14,-3%,-6%
Cc1cc(C)nc(OC(C(=O)O)C(OCCc2ccccc2)(c2ccc(F)cc2)c2ccc(F)cc2)n1 (stereo unspecified),?,-9%,-4%,47,-27%,?
CCN(CC)c1ccc2cc(S(=O)(=O)c3ccc(Cl)cc3)c(=O)oc2c1,?,-25%,?,17,0%,-3%
OCCN1CCN(c2cc(-c3ccc4ccccc4c3)nc3ccnn23)CC1,18µM*,·,?,-9,-19%,1%
COc1ccc(OC)c(-c2ccc(O)c(CN3CCc4c([nH]c5ccccc45)C3)c2)c1,-5%[9.04 µM],·,?,·,·,·
O=C(NCc1cccnc1)NC1(C(F)(F)F)Oc2ccc(Cl)cc2O1 (stereo unspecified),10µM*,?,12µM*,28,-27%,?
SMILES,TDP1 cell CPT,ELG1 DNA repair,TDP1 cell noCPT,IL1B secr inh,HT1080NT lethal,HT1080 IDH1KD tx
O=C(COC(=O)c1cc(S(=O)(=O)N2CCOCC2)ccc1F)Nc1ccccc1C(F)(F)F,-12%,·,-11%,17,3%,1%
CCc1ccccc1NC(=O)CCC(=O)N1CCN(C(C)=O)CC1,-3%,·,6%,27,4%,6%
COc1ccc(S(=O)(=O)N2CCN(C(=O)CSC(=S)N3CCCC3)CC2)cc1,-11%,6%,?,-9,1%,-7%
CCN(CC)C(=O)Cn1cc(C(=O)C(=O)N2CCN(c3ccc(OC)cc3)CC2)c2ccccc21,-13%,-1%,9%,-12,8%,3%
Cc1cccn2c(=O)cc(CSc3nnc(NC(=O)C(C)C)s3)nc12,-4%,·,-14%,·,·,·
Fc1ccccc1Cc1cn2cc(-c3ccc(Cl)cc3)nc2s1,?,·,-24%,·,·,·
CC(C)C(C=Cc1ccccc1)=NNS(=O)(=O)c1ccccc1,8.2µM*,·,-14%,14,2%,0%
O=C(O)CC1NC(=S)N(c2ccccc2)C1=O (stereo unspecified),-17%,6%,-14%,-11,?,?
FC(F)(F)c1ccc(C2[C@H]3CN(Cc4ccc(-c5ccccc5)cc4)[C@H](c4ccccc4)C34CC2(c2cccnc2)C4)cc1 (stereo partly specified),?,?,?,-4,4%,7%
O=C(c1ccc(Cl)c(S(=O)(=O)N2CCCCC2)c1)N1CCN(c2ccccc2)CC1,23µM*,?,?,-17,-25%,?
O=C(c1ccco1)N1CCC2(CC1)CCN(C(c1ccccc1)c1ccccc1)CC2,?,·,21µM*,·,·,·
COc1ccc(-c2nc3scc(CCNS(=O)(=O)c4c(C)cc(C)cc4C)n3n2)cc1OC,15µM*,·,23µM*,·,·,·
COc1cc2c(C(=O)N3CCN(c4ccccc4)CC3)c(C)oc2cc1Br,?,?,18µM*,-27,?,?

# Screening results as filed in PubChem BioAssay.
